Bioassay records from PubChem BioAssay.
In the library only some 9.2% were active in any assay of this set; here they are far more common.
SMN2 splice up: SMN2 splice variant enhancement | HEK293 SMN2-luciferase splicing reporter, luminescence, 30-36 h | Potency, µM (highest dose often 46.1 µM), usual class: activators | hit rate 2.8% among 210,000; also: nearly all actives have a fitted effect of over 55% in size
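qHTS luciferase splicing reporter: luminescence rises when SMN2 exon 7 is included in transfected HEK293 cells. Compound exposure lasted 30-36 h at 37C, with 4.5 mM final sodium butyrate as control, followed by a ONE-Glo read.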
FLuc counter: firefly luciferase modulation, counter-screen for miR-21 project | P08659 | purified FLuc, Km substrates, luminescence inhibition | Potency, µM (highest dose often 57.5 µM), usual class: inhibitors | hit rate 6.9% among 360,000 | AID 588342; also: nearly all actives have a fitted effect of over 55% in size
Target sequence (P08659 whole entry, looked up): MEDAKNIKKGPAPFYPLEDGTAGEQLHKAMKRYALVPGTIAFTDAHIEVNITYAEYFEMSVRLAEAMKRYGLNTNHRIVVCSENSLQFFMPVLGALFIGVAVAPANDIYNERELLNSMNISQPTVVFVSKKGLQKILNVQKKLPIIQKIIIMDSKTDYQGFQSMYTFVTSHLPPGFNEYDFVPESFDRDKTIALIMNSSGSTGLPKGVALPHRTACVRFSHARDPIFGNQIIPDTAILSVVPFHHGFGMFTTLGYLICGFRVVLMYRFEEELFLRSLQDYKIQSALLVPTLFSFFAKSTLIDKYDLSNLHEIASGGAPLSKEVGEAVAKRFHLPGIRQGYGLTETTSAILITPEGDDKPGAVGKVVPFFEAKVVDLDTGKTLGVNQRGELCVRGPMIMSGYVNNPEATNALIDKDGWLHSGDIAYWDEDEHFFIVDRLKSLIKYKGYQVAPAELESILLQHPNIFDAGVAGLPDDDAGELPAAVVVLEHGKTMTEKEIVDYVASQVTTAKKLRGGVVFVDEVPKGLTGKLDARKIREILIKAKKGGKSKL
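Purified P. pyralis luciferase, 10 nM final, with Km-level 10 uM D-luciferin and 10 uM ATP in 50 mM Tris acetate pH 7.5, 10 mM Mg acetate, 0.01% Tween-20, 0.05% BSA; 6-point qHTS titration about 60 µM downward; luminescence read.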
Rab9 promoter act: activates the Rab9 promoter | Huh7 Rab9 promoter-luciferase reporter, luminescence, 24 h | Potency, µM (titrated, usually from 9.22 µM), hits mostly activators | hit rate 2.8% among 320,000 | AID 485297; also: nearly all actives have a fitted effect of over 60% in size
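Promoter activation is measured as luciferase luminescence in Huh7 cells stably transfected with a Rab9 promoter–luciferase construct, following 24 h compound exposure at 37 °C and 10 min reagent incubation at ambient temperature.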
NPC1 promoter act: activates the NPC1 promoter; Huh7 NPC1 promoter luciferase reporter, 24 h; Potency, µM (top dose mostly 9.22 µM), usual class: activators; hit rate 2.4% among 320,000; AID 485313; also: nearly all actives have a fitted effect of over 60% in size
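NPC1 promoter–luciferase Huh7 cells; 24 h compound; luminescence.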
ELG1 DNA repair: ELG1-dependent DNA repair inhibition. AID 504467. hit rate 2.3% among 330,000. Potency, µM (titrated, usually from 46.1 µM), usual class: inhibitors. HEK293T ELG1-luciferase reporter, luminescence, 16 h; DNA damage induced by 5-fluorouridine; also: nearly all actives have a fitted effect of over 55% in size
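Step one: seed 2,000 cells per well. Step two: pin-transfer compound or DMSO alongside 5-fluorouridine. Step three: incubate 16 hr, 37 °C, 5% CO2. Step four: add ONE-Glo, wait 30 min, read luminescence.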
ELG1 genotox: genotoxicity induction in ELG1-luciferase HEK293T cells. Potency, µM (titrated, usually from 46 µM), actives largely listed as activators. AID 504466. HEK293T ELG1-luciferase reporter, luminescence, 16 h. hit rate 1.3% among 330,000; also: nearly all actives have a fitted effect of over 60% in size
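ELG1-luciferase HEK293T cells, 2,000/well; compound pinned in; 16 hr, 37 °C, 5% CO2; ONE-Glo, 30 min RT; luminescence on CCD imager.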
Hits are given with their value; – = inactive; ? = inconclusive; · = no result given; [ ] = another dose, or the depositor's remark. Calls follow the shape of the dose curve; as a rule, active = well fitted curve in the direction sought with a large enough effect; inconclusive = small, poorly fitted or top-dose-only effect, or another doubt; inactive = no such curve, though single readings can be large; an effect the other way counts as inactive or inconclusive.

SMILES | SMN2 splice up | FLuc counter | Rab9 promoter act | NPC1 promoter act | ELG1 DNA repair | ELG1 genotox
CC(NC(=O)CSc1n[nH]c(-c2ccccc2Cl)n1)c1nc2ccccc2n1C (stereo not drawn) | · | – | · | · | · | ·
CC(C)(C)S(=O)(=O)c1cnc2c(-c3ccsc3)cnn2c1N | ? | – | ? | ? | ? | –
Cc1occc1C(=O)Nc1sc2c(c1C(N)=O)CCCCC2 | ? | 2.7µM | ? | ? | ? | 10µM
O=CC(=O)c1ccccc1 | – | – | – | – | ? | –
CC(=O)N=c1c(C#N)cc2c(=O)n3cccc(C)c3nc2n1CCCOC(C)C | · | – | – | – | 7.3µM | –
CCc1ccc(-c2cn3c(n2)sc2cc(C(=O)NC4CCCCCC4)ccc23)cc1 | · | – | · | · | · | ·
O=C(Nc1ccc2c(c1)OCO2)c1cc(C2CC2)on1 | 11µM | 4.3µM | 1.4µM | 1.6µM | ? | 2.1µM
Cc1ccc2nc(NC(=O)C3CCCN(S(=O)(=O)c4cnc[nH]4)C3)sc2c1 (stereo not drawn) | ? | 12µM | ? | ? | ? | –
Cc1cc(C(=O)COC(=O)c2ccc[nH]c2=O)c(C)n1-c1ccccc1 | 2.5µM | 1.7µM | 0.28µM | 0.32µM | ? | 0.82µM
COc1ccc(Nc2ncnc3c2oc2ccccc23)cc1 | 11µM | 9.5µM | 1.3µM | 2.5µM | ? | 8.9µM
CCOC(=O)c1cnc(NCc2ccccc2)nc1C | – | ? | ? | – | ? | 15µM
COc1cc2c(cc1OC)C(COc1cc(C)cc(C)c1)N(C(=O)C(C)(C)C)CC2 (stereo not drawn) | · | – | · | · | · | ·
COc1ccccc1NC(=O)Nc1cccc(NC(C)=O)c1 | · | ? | – | – | ? | –
Cc1occc1C(=O)Nc1cc(C(C)(C)C)on1 | 14µM | 6µM | 1.6µM | 2.8µM | ? | 5.2µM
Cc1sc2nc3ccc(N4CCCC4)nn3c(=O)c2c1C | · | 12µM | – | ? | – | –
CC(C)(C)OC(=O)C[C@H]1C/C=C\C[C@@H](CC(=O)N[C@@H](CO)Cc2ccccc2)C(=O)NC[C@@H](c2ccccc2)OC1=O | · | · | · | · | ? | –
COC(=O)c1ccc(CSc2nc3ccccc3o2)cc1 | 22µM | 1.1µM | 0.89µM | 1.6µM | ? | ?
O=C(Cn1nc(-c2ccccc2)c2ccccc2c1=O)NCCO | · | – | –[1.84 µM] | – | – | –
COCCn1c(C)cc(C(=O)COC(=O)c2ccc([N+](=O)[O-])o2)c1C | – | 12µM | – | – | ? | –
O=C(C1CCN(S(=O)(=O)c2cccc3cccnc23)CC1)N1CC=C(c2ccccc2)CC1 | – | – | – | – | 23µM | –
COc1ccc(C(=O)Nc2ccc(-c3ccc(C)o3)cc2)cc1S(=O)(=O)N1CCOCC1 | · | ? | – | – | 15µM | –
CCOc1ccc(CCNC(=O)c2cc3sc(Cl)cc3n2C)cc1OCC | – | – | – | – | – | –
CCCCn1c(CCC(=O)O)nc2cc(S(=O)(=O)N3CCCC3)ccc21 | · | · | · | · | – | –
O=C(Nc1ccc(Cl)cn1)C1CCCN(c2ncnc3c2nc2n3CCCCC2)C1 (stereo not drawn) | · | – | – | – | ? | –
COc1ccc(OCC(O)CN2CCC(CN3C(=O)c4cccc5cccc(c45)C3=O)CC2)cc1 (stereo not drawn) | – | – | – | – | – | –
SMILES | SMN2 splice up | FLuc counter | Rab9 promoter act | NPC1 promoter act | ELG1 DNA repair | ELG1 genotox
COc1ccc(CNc2ccccc2SC)cc1OC | – | ? | – | – | ? | –
O=C(NCCSc1ccc(Br)cc1)c1ccccc1 | – | – | – | – | – | –
Cc1ccc2nc(NC(=O)COC(=O)c3ccncc3)sc2c1 | ? | 8.49µM | ? | ? | ? | ?
CCCCOC(=O)NS(=O)(=O)c1sc(CC(C)C)cc1-c1ccc(Cn2c(CC)nc3c(C)cc(C)nc32)cc1 | – | – | – | – | 13µM | –
Cc1ccccc1OCCCn1c(=O)sc2ccccc21 | 18µM | 9.5µM | ? | ? | ? | –
Cc1ccc(N2C(=O)CS(=O)(=O)CC2=O)cc1 | – | – | – | – | – | –
O=C(NCc1ccncc1)C(=O)Nc1nc2ccccc2s1 | · | 15µM | – | – | – | –
CCOC(=O)N1CCN(C(=O)CSc2nc(-c3cccc(C)c3)ns2)CC1 | – | 16.9µM | – | – | – | –
CC(C)Oc1ccccc1C1CC(=O)Nc2cc3c(cc21)OCCO3 (stereo not drawn) | – | – | – | – | ? | –
O=[N+]([O-])c1c(Nc2ccccc2O)cc(Cl)c2nonc12 | · | – | – | – | 26µM | –
CC(C)OC(=O)CSc1nnnn1-c1ccc2c(c1)OCCO2 | – | 16.9µM | ? | – | ? | –
COc1ccccc1CNC(=O)CN1C(=O)COc2ccc(S(=O)(=O)N3CCC(C)CC3)cc21 | – | – | · | · | · | ·
Cc1cc(NCCOCCO)n2ncc(-c3ccc(Cl)cc3)c2n1 | 10µM | 1.3µM | 0.89µM | 1.3µM | ? | ?
CCc1ccc(S(=O)(=O)N(C(=O)Oc2ccccc2)c2ccc3oc(C)c(C(=O)OC)c3c2)cc1 | – | – | · | · | · | ·
COc1ccc(C(=O)NCCSc2ccccc2)cc1 | 2.8µM | 1.5µM | 0.35µM | 0.35µM | ? | 2.6µM
COc1ccc(-c2csc(NNC3=NCCCCC3)n2)cc1 | – | ? | – | – | ? | –
CC(C)CN1CCC2(CC1)CCN(C(=O)c1cc(C(F)(F)F)cc(C(F)(F)F)c1)CC2 | – | · | · | · | · | ·
CCN1CCN(Cc2ccc(OC)c(OCc3ccccc3)c2)CC1 | – | – | · | · | · | ·
Cn1c(=N)n(CC(=O)c2ccc(F)cc2)c2ccccc21 | · | 1.3µM | 0.89µM | ? | ? | ?
Cc1c(C(=O)Nn2cnnc2)oc2ccccc12 | ? | – | – | – | – | –
COc1ccc(C(=O)N2CCN(C(=O)C3CCCO3)CC2)cc1[N+](=O)[O-] (stereo not drawn) | · | · | · | · | – | –
CCn1c(=O)cc(SCC(=O)Nc2cc(Cl)ccc2OC)c2ccccc21 | – | – | · | · | · | ·
N#Cc1c(N2CCOCC2)nsc1-c1ccc(C(F)(F)F)cc1 | · | 7.57µM | ? | ? | ? | ?
COC(=O)CNC(=O)CCc1nnc(C2(c3ccc(Cl)cc3)CCC2)o1 | · | ? | – | – | ? | ?
COc1ccc(NC(=O)N(Cc2cc3ccc(OC)cc3[nH]c2=O)CC2CCCO2)cc1 (stereo not drawn) | – | ? | – | – | 10.3µM | –
SMILES | SMN2 splice up | FLuc counter | Rab9 promoter act | NPC1 promoter act | ELG1 DNA repair | ELG1 genotox
Cc1ccc(-c2nc(CS(=O)(=O)CC(=O)Nc3ccc(Br)cc3F)c(C)o2)cc1 | – | – | · | · | · | ·
O=C1CCC(C(=O)N2CCCCO2)CN1Cc1ccc(Cl)cc1 (stereo not drawn) | · | – | – | – | – | –
CC(NC(=O)c1sc2ncccc2c1-n1cccc1)c1ccccc1 (stereo not drawn) | · | – | · | · | · | ·
CC(C)Sc1nc(N)nc(-c2cccs2)c1C#N | 18µM | 17µM | 2.8µM | ? | ? | ?
COc1cc(NC(=O)COC(=O)c2[nH]c(C)c(C(C)=O)c2C)cc(OC)c1 | · | · | · | · | 7.3µM | –
CC(C)Oc1ccc(-c2cc(C(=O)NCCN3CCOCC3)c3ccccc3n2)cc1 | – | 1.5µM | – | ? | ? | –
Cc1ccnc(NC(=O)C2(c3cccs3)CCOCC2)c1 | – | – | – | – | – | –
